# In the library only some 7.8% were active in any assay of this set; here they are far more common.
# HCMV inh: inhibitors of human cytomegalovirus; HFF cells, HCMV-luciferase reporter, 72 h; hits give low values; activity change, negative = inhibition, % at 57.5 µM; actives 4.5% (n = 410,000); in the data active = activity change below about -60%; inconclusive = no clear call, values can overlap the other calls; inactive = above about -39%
#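 Inhibition of viral replication was scored as loss of reporter luminescence in HFFs infected with HCMV-luciferase (MOI 1 PFU/cell) for 72 h; compounds tested at 2 doses, normalized to buffer and Salinomycin controls.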
# HCV inh: inhibitors of hepatitis C virus infection; actives 3.4% (n = 340,000); Potency, µM (doses to about 41.8 µM), most hits filed as inhibitors; Huh7.5.1 HCVcc-Cre infection, luciferase reporter, 44 h; active = well fitted inhibition curve with a large enough effect; inconclusive = small, poorly fitted or top-dose-only effect, or another doubt; inactive = no such curve, though single readings can be large or run the other way
#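 Luciferase read-out (15 sec integration) after a 15 min room-temperature substrate step quantifies HCVcc-Cre infection. Cells, 1,000 per well, had compound added 4 h post-plating, then virus at ~0.5 moi, and were cultured 44 h.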
# Vaccinia mCherry: inhibitors of vaccinia virus infection (mCherry reporter signal); actives 0.63% (n = 310,000); Vaccinia virus mCherry reporter infection, fluorescence; AID 720579; Potency, µM (highest dose often 36.5 µM), hits mostly inhibitors; calls by dose curve; tested in A549 cells; also: nearly all actives have a fitted effect of over 35% in size
# Lassa entry inh: blocks Lassa virus binding to or entry into cells; Lassa virus pseudotype entry inhibition, cell reporter; Potency, µM (doses to about 37.9 µM), actives largely listed as inhibitors; actives 1.2% (n = 300,000); AID 540256; calls by dose curve; tested in HEK293 cells; also: nearly all actives have a fitted effect of over 50% in size
# Marburg entry inh: Marburg virus entry inhibition; Marburg virus pseudotyped entry inhibition, cell reporter; Potency, µM (doses to about 37.8 µM), hits mostly inhibitors; actives 1.8% (n = 300,000); calls by dose curve; tested in HEK293 cells
# VACV Venus inh: inhibitors of vaccinia virus (Venus reporter). Vaccinia virus Venus reporter expression, fluorescence. Potency, µM (titrated, usually from 36.5 µM), actives largely listed as inhibitors. actives 0.46% (n = 330,000); calls by dose curve; tested in A549 cells; also: nearly all actives have a fitted effect of over 30% in size
# Hits are given with their value; – = inactive; ? = inconclusive; · = not tested or not shown; [ ] = dose if it differs, or a comment.
SMILES,HCMV inh,HCV inh,Vaccinia mCherry,Lassa entry inh,Marburg entry inh,VACV Venus inh
COC(=O)C1=C(c2cc3ccccc3s2)C[C@@H]2CC[C@H]1N2C(=O)NCc1ccc(C(F)(F)F)cc1,–,11.2µM,–,·,·,?
ClCCn1cnc2c(SCc3ccccc3)ncnc21,-64.4,–,?,?,0.891µM,–
S=C(NCC1CCCO1)N1CCN(c2nc(-c3ccccc3)cs2)CC1 (stereo not given),–,10µM,?,?,?,–
COc1cc2nc(/C=C/c3cc(OC)c(OC)c(OC)c3)sc2cc1SC,–,10µM,?,?,7.08µM,?
CCC[C@H](N[C@@H](CCC)[C@H](O)c1ccccc1)[C@H](O)c1ccccc1,?,–,–,–,8.91µM,–
O=C(CCS(=O)(=O)c1cccs1)Nc1ccc(C(=O)Nc2ccccc2F)cc1,–,·,–,–,–,–
ClCCn1cnc2c(SCc3ccccc3Cl)ncnc21,-76.3,–,?,?,?,–
Cc1ccc(NC(=O)Nc2nnc(SCC(=O)N3CCC(C)CC3)s2)cc1,-88,·,–[7.34 µM],–,·,–[7.34 µM]
O=C1C2C3C=CC(C3=C(c3ccccc3)c3ccccc3)C2C(=O)N1Cc1ccccc1 (stereo not given),–,11µM,·,?,?,–
CN1CCN(CC(=O)Nc2ccccc2C(F)(F)F)CC1,–,–,·,·,·,·
COc1ccc(S(=O)(=O)N(C)CC(=O)N2CCN(C)CC2)cc1Cl,-100.4,–,·,·,·,·
O=C(CN1CCN(c2ccccc2)CC1)Nc1ccccc1Sc1ccccc1,–,?,–,?,4.5µM,–
CCn1c(C)c(C(C)=O)c(N2CCN(c3ccccc3)CC2)nc1=S,–,–,·,–,–,–
O=C1C[C@H](c2ccccc2)n2nc(N3C(=O)c4ccccc4C3=O)nc2N1,·,·,·,·,–,·
CCCNC(=O)c1onc(CSc2ccc(F)c(F)c2)c1C(=O)NCCC,–,?,–,·,·,–
O=C(c1cnn2c1NC(=C1CC1)C=C2C(F)F)N1CCc2ccccc21,·,·,–,·,·,–
CCCSc1nnc(NC(=O)Nc2ccc(F)cc2)s1,-104,?,·,?,?,7.9µM
COC(=O)C1=C(c2c(C)noc2C)C[C@@H]2CC[C@H]1N2C(=O)NC1CCCCC1,–,–,–,·,·,–
CCOC(=O)CCc1c(C)c2ccc(O)cc2oc1=O,–,–,–,–,?,–
CCCC(=O)N(c1ccc2oc(C)c(C(C)=O)c2c1)S(=O)(=O)c1ccc(CC)cc1,-93,·,?,?,·,?
COc1ccc([N+](=O)[O-])cc1NC(=S)NC(NC(=O)C(c1ccccc1)c1ccccc1)C(Cl)(Cl)Cl (stereo not given),-106,?,?,?,?,?
COC(=O)/C=C1\Nc2ccc(Cl)cc2C(=O)NC1=O,–,·,·,·,·,·
CC(C)N(Cc1nc(-c2ccc(Cl)cc2)no1)C(=O)c1cccs1,-60,?,·,–,?,·
CCCCNc1ccc(C(CC(N)=O)NC(=O)Cc2cccc3ccccc23)cc1[N+](=O)[O-] (stereo not given),–,–,–,·,·,–
CCCOc1ccc(CNC(=O)c2cc3oc4ccccc4c3n2C)cc1,-86,·,–,·,?,–
SMILES,HCMV inh,HCV inh,Vaccinia mCherry,Lassa entry inh,Marburg entry inh,VACV Venus inh
O=C(NCCc1ccccc1)c1ccc(S(=O)(=O)N2CCCCC2)cc1,–,·,–,·,·,–
Cc1cc(Cl)ccc1OCC(=O)NC1CCCC1,-74.4,?,–,–,?,–
CC(C)C[C@H]1CN(CCCC[C@H]2CNC(=O)C(=O)N2CCC2CCCCC2)C(=O)C(=O)N1CC1CCCCC1,–,·,–,·,·,–
O=C(NC1CCN(Cc2ccccc2)CC1)C1CCN(S(=O)(=O)c2ccc(Cl)cc2)CC1,?,10µM,?,?,?,–
COC(=O)[C@@]1(C)[C@H]2C(=O)N(Cc3ccccc3)C(=O)[C@H]2[C@H]2CN(C)C(=NC3CCCCC3)N21,–,0.56µM,–,·,·,–
COc1ccc(Sc2nnc(Cc3ccccc3)c3ccccc23)cc1,-89,·,–,–,?,–
Cc1ccccc1CN1CCc2nnc(C(C)NC(=O)c3cc(F)ccc3F)n2CC1 (stereo not given),·,·,–,·,·,–
CN1C(=O)Cc2cc(S(=O)(=O)CCC(=O)N3CCN(c4cccc(Cl)c4)CC3)ccc21,–,·,–,–,·,–
Cc1nn(-c2ccccc2)c(C)c1CC(=O)NCC1Cc2cc(F)cc(-c3cccnc3)c2O1 (stereo not given),·,·,–,·,·,–
CCN(CC)c1ccc2c(C)c(-c3ccc(N)cc3)c(=O)oc2c1,?,8.91µM,·,10µM,?,–
Cc1cc(=O)n(Cc2cccc(Cl)c2)c2c1c(C)nn2-c1ccccc1,–,·,–,–,·,–
COc1ccc(OC)c(NC(=O)CC2SC(=Nc3ccc(F)cc3)N(CCC3=CCCCC3)C2=O)c1 (stereo not given),–,?,–,?,?,–
CCC1CCc2sc(C(=O)NC3CCN(Cc4ccccc4)CC3)cc2C1 (stereo not given),?,10µM,–,?,?,–
Cc1sc(N)nc1-c1cccc([N+](=O)[O-])c1,·,·,–,·,·,–
O=CC1=C(c2ccccc2)Oc2ccccc2O1,-94.3,–,?,?,7.94µM,–
CC(C)(C)C(C(=O)NC1CCCC1)N1CCN(c2ncccc2C#N)CC1 (stereo not given),–,·,–,·,·,–
Cc1ccc(N(CC(=O)Nc2ccccc2C(=O)NCc2ccco2)S(=O)(=O)c2ccccc2)cc1C,–,?,–,?,?,–
COc1ccccc1CCNC(=O)C(=O)NCC(c1ccco1)S(=O)(=O)c1ccc(C)cc1 (stereo not given),–,·,–,–,·,–
O=c1[nH]nc(SCCS(=O)(=O)c2ccc(F)cc2)n1-c1ccc2c(c1)OCCO2,-81,–,?,–,?,1.6µM
CCc1ccc(NC(=S)NCc2cccnc2)cc1,–,–,–,–,–,–
CC(=O)[C@]12C[C@]3(C)CCCN(C(=O)N[C@@H]1c1ccccc1)C32 (stereo not given in full),·,·,·,?,–,·
O=[N+]([O-])c1ccc(SCc2ccco2)cc1N1CCOCC1,–,–,–,–,–,–
Cc1cc(Br)ccc1OCCCCN1CCC(C)CC1,-60.2,12.6µM,–,?,?,–
CCN1CCN(c2ccc(NC(=O)c3ccc([N+](=O)[O-])o3)cc2Cl)CC1,-96.3,?,11.2µM,?,?,?
c1ccc2c(N3CCNCC3)cccc2c1,–,?,–,–,11.2µM,–
Cn1cccc1-c1cc(C(=O)N/N=C/c2ccccc2Cl)[nH]n1,–,–,·,·,·,·
COC(=O)[C@]1(C#N)[C@@H](c2ccccc2)C(=O)N(Cc2ccc(Cl)cc2)[C@@H]1c1ccc(OC)cc1,–,·,·,·,·,·
Cc1cc(Cl)c(S(=O)(=O)N2CCSCC2)cc1OCC(=O)NC1CCCCC1,-95.3,6.31µM,·,?,9.2µM,·
CCNC(=S)N1CCN(c2nc(-c3ccc(F)cc3)cs2)CC1,-60.9,?,·,·,·,·
CC(=O)N1CCN(CC(=O)Nc2ccccc2Sc2ccc(Cl)cc2)CC1,-71,?,–,5µM,–,–

# Compound activity: PubChem, National Center for Advancing Translational Sciences (NCATS)
